The panel holds about 83,000 compounds, 20% with a hit somewhere; the sample as a whole holds those more often.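 The endpoint reported here, percent growth, reads 100 for growth as untreated, 0 for no net growth and -100 for all cells dead.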 Values without a mark were called inactive. Calls of active or inactive are those of the source. Rule for the calls: active = growth percent below 10; inactive = the rest.

Experimental findings from PubChem BioAssay (NCI) are described below.

Some test systems named below: EKVX NSCLC; UO-31 renal; TK-10 renal; ACHN renal; CAKI-1 renal; CCRF-CEM leukemia; MOLT-4 leukemia; RPMI-8226 leukemia; OVCAR-8 ovarian; OVCAR-5 ovarian; OVCAR-4 ovarian; SK-OV-3 ovarian; IGROV1 ovarian; OVCAR-3 ovarian; HS 578T breast; NCI/ADR-RES ovarian; T-47D breast; SR leukemia; A498 renal.
What all share (assay): NCI-60 one-dose screen, 48 h (100 = growth as untreated, 0 = no growth, -100 = all killed)
Holding throughout (settings): 10 µM unless noted

Regarding `CCOC(=O)c1c(Nc2ccccc2)nn2c(N)c(C#N)c(-c3ccccc3)nc12`, the growth is 82.3% in the assay with EKVX NSCLC; 81.1% in the assay on UO-31 renal; 105% with TK-10 renal; 83.4% in the assay on ACHN renal; 72% in the assay with CAKI-1 renal; 68.3% with CCRF-CEM leukemia. For the same molecule, the growth was 46.8% with MOLT-4 leukemia; 68.8% with RPMI-8226 leukemia; 94% in the assay on OVCAR-8 ovarian; 109% in the assay with OVCAR-5 ovarian; 82.5% with OVCAR-4 ovarian; 108% in the assay on SK-OV-3 ovarian. Moreover, the growth is 90.2% in the assay on IGROV1 ovarian; 94.5% in the assay with OVCAR-3 ovarian; 75.2% in the assay on HS 578T breast; 88.7% with NCI/ADR-RES ovarian; 55.5% with T-47D breast.
For the molecule `COC(=O)C1CCCN(S(=O)(=O)/N=C2\NC(=O)NC2=C(Cl)Cl)C1` (stereo not given), the growth with EKVX NSCLC was 104%; in the assay with ACHN renal it was 109%; in the assay with CAKI-1 renal it was 102%; in the assay on CCRF-CEM leukemia it was 58%; with MOLT-4 leukemia, 96.3%; in the assay with SR leukemia, 28.6%. For the same molecule, the growth in the assay on RPMI-8226 leukemia was 0.297% (active); with OVCAR-8 ovarian, 105%; with OVCAR-5 ovarian, 130%; in the assay with OVCAR-4 ovarian, 119%; in the assay with SK-OV-3 ovarian, 106%; in the assay with IGROV1 ovarian it was 107%. The growth was 122% with OVCAR-3 ovarian, 110% in the assay with HS 578T breast, 111% in the assay on NCI/ADR-RES ovarian and 68.2% in the assay on T-47D breast.
Take `COc1cc(/C=C/C(=O)c2ccc(F)cc2)ccc1Oc1nc(NCCO)nc(N2CCOCC2)n1`: the growth in the assay with EKVX NSCLC is 82.8%; with TK-10 renal it was 146%; in the assay with ACHN renal it was 70.9%; in the assay with CAKI-1 renal it was 71.9%; in the assay on CCRF-CEM leukemia, 4.33% (active); in the assay with MOLT-4 leukemia, 6.59% (active). Besides, the growth in the assay on SR leukemia is -0.24% (active); in the assay with RPMI-8226 leukemia, -1.38% (active); in the assay on OVCAR-8 ovarian, 86.1%; in the assay with OVCAR-5 ovarian, 98.8%; in the assay on OVCAR-4 ovarian, 88.4%; in the assay with SK-OV-3 ovarian it was 113%. For the same molecule, the growth in the assay with IGROV1 ovarian was 70.6%; with OVCAR-3 ovarian it was 98.8%; in the assay with HS 578T breast, 83.8%; in the assay with NCI/ADR-RES ovarian, 78.9%; in the assay with T-47D breast it was 96.5%.
Regarding `Clc1ccc(Cc2nnc3sc(-c4cccnc4)nn23)cc1`, the growth is 85.2% in the assay on EKVX NSCLC; 71.7% in the assay on UO-31 renal; 96.8% in the assay on ACHN renal; 84% with CAKI-1 renal; 83.9% in the assay with A498 renal; 98.9% in the assay with CCRF-CEM leukemia. For the same molecule, the growth in the assay on MOLT-4 leukemia is 97.2%; in the assay with SR leukemia, 91.1%; with RPMI-8226 leukemia it was 97.5%; with OVCAR-8 ovarian, 96.6%; in the assay with OVCAR-5 ovarian, 94.7%; with OVCAR-4 ovarian, 94.2%. Further, the growth in the assay with SK-OV-3 ovarian was 114%; in the assay with IGROV1 ovarian it was 95.4%; in the assay with OVCAR-3 ovarian, 107%; in the assay with HS 578T breast it was 101%; in the assay on NCI/ADR-RES ovarian, 81.3%; in the assay with T-47D breast, 89.2%.
Consider `Cn1ccnc1C(=O)/C=C/c1ccc(NC(=O)Nc2ccc(Cl)cc2)cc1`, for which the growth in the assay on EKVX NSCLC is 91.7%; in the assay on UO-31 renal it was 97.7%; in the assay on TK-10 renal, 131%; with ACHN renal, 88.4%; in the assay with CAKI-1 renal, 69.6%; in the assay with CCRF-CEM leukemia, 62.9%. For the same molecule, the growth in the assay on MOLT-4 leukemia was 57.5%; in the assay with SR leukemia, 32.6%; in the assay with RPMI-8226 leukemia it was 63.2%; in the assay on OVCAR-8 ovarian, 81.9%; with OVCAR-5 ovarian, 110%; in the assay with OVCAR-4 ovarian, 76.3%. Also, the growth is 84.3% with SK-OV-3 ovarian; 96.7% with IGROV1 ovarian; 84.2% with OVCAR-3 ovarian; 77% in the assay on HS 578T breast; 76.2% in the assay on NCI/ADR-RES ovarian; 62.7% in the assay on T-47D breast.
With `Clc1ccc2c(NCCCN3CCOCC3)c3oc4ccccc4c3nc2c1`, the growth with EKVX NSCLC is 62.6%; with UO-31 renal it was 40.1%; in the assay on ACHN renal, 19.3%; in the assay on CAKI-1 renal, 30.4%; with A498 renal, 33.7%; with SR leukemia, 8.11% (active). Also, the growth in the assay with RPMI-8226 leukemia is 23.2%; in the assay on OVCAR-8 ovarian it was 32.5%; in the assay on OVCAR-5 ovarian it was 39.6%; in the assay with OVCAR-4 ovarian, 64.8%; in the assay on SK-OV-3 ovarian it was 97.6%; in the assay with IGROV1 ovarian, 25.8%. The growth in the assay with OVCAR-3 ovarian was 74.2%; with HS 578T breast, 58.2%; in the assay on NCI/ADR-RES ovarian, 44.2%; in the assay on T-47D breast, 76.5%.
For the molecule `COc1ccc(C(=O)/C=C/c2ccc(Oc3nc(NCCO)nc(N4CCOCC4)n3)c(OC)c2)cc1`, the growth with EKVX NSCLC is 90.1%; with UO-31 renal it was 67.4%; in the assay with TK-10 renal, 140%; in the assay with ACHN renal, 62.5%; with CCRF-CEM leukemia it was 9.43% (active); in the assay on MOLT-4 leukemia, 10.6%. Further, the growth is 9.42% (active) in the assay on RPMI-8226 leukemia; 69.6% in the assay with OVCAR-8 ovarian; 99.9% with OVCAR-5 ovarian; 81.8% in the assay with OVCAR-4 ovarian; 108% in the assay with SK-OV-3 ovarian; 78.6% with IGROV1 ovarian. Besides, the growth in the assay with OVCAR-3 ovarian was 101%; with HS 578T breast, 78.1%; in the assay with NCI/ADR-RES ovarian it was 82.9%; with T-47D breast, 94.1%.
`N#Cc1nc(-c2ccccc2)oc1S(=O)(=O)N1CCN(CCc2ccccn2)CC1`: the growth in the assay on EKVX NSCLC is 89%; in the assay with UO-31 renal it was -42.3% (active); in the assay on ACHN renal, -95.4% (active); with CAKI-1 renal, 54.3%; with A498 renal, 112%; in the assay with MOLT-4 leukemia it was 0.215% (active). Further, the growth with SR leukemia is -19.2% (active); in the assay on RPMI-8226 leukemia, 36.1%; in the assay with OVCAR-8 ovarian, 84.9%; in the assay with OVCAR-5 ovarian, 86.3%; in the assay with OVCAR-4 ovarian it was 89.7%; with SK-OV-3 ovarian, 137%. Besides, the growth is 10% with IGROV1 ovarian; 31.2% with OVCAR-3 ovarian; 106% in the assay with HS 578T breast; 99.2% in the assay with NCI/ADR-RES ovarian; -24.2% (active) in the assay with T-47D breast.
